The results in this text go back to PubChem BioAssay AID463173 (ICCB-Longwood Screening Facility, Harvard Medical School, 2010).

The whole screen tested about 52,000 compounds, of which about 4,300 (8.3%) were called active. Only a selection was taken, and actives are over-represented in it overall. A number with no mark means an inactive call. Rule as the data show it: active = survival mostly below about 52% (no sharp cut-off); inactive = mostly above about 56%.

The test system of this assay is DeltatarO mutant. The assay can be described thus: S. aureus survival, RN4220 and DeltatarO strains – OD600, teichoic acid synthesis inhibitors, primary screen (AID 463173). The conditions noted are these: S. aureus RN4220 wild type/DeltatarO growth, OD600, 18 h, active compounds read low, screened at 18.75 µg/mL (by protocol).
Regarding `COC(=O)c1sc2cccc(F)c2c1S(=O)(=O)NCc1ccc(F)cc1`, the survival is 103%.
For `Cc1ccc(OCC(=O)Nc2ccc(S(=O)(=O)Nc3cc(C)on3)cc2)c(Br)c1` the value was 56%; for `O=C(CN(CC1CCCO1)S(=O)(=O)c1ccc(S(=O)(=O)N2CCOCC2)cc1)Nc1ccccc1` (stereo not given), 89%.
For `Cc1cccc(CC(=O)Nc2cccc(-c3nc4cccnc4s3)c2)c1` the value was 93%.
Next, `CNC(=O)c1ccc2nc(Cc3ccccc3)oc2c1`: 37% (active).
Turning to `Cc1ccc(-c2nc3c4ccccc4n(Cc4cccc(Cl)c4)c(=O)n3n2)cc1`, the survival was 123%.
For `CC1(C)OC(=O)C(=C2CCCCCN2)C(=O)O1` the value was 99%; for `CC1CCc2c(sc(NC(=O)c3cc4nc(-c5ccc(Cl)cc5)cc(C(F)(F)F)n4n3)c2C#N)C1` (stereo not given), 91%; for `Cc1cc(C)c(NC(=O)CN(C)S(=O)(=O)c2ccc3c(c2)c(=O)n(C)c(=O)n3C)c(C)c1`, 81%.
For `CCOc1cccc(C2Nc3ccccc3-c3cc(C)nn32)c1O` (stereo not given) the value was 195%; for `COc1ccc(C(=O)Nc2cc(C)c(O)c(-c3nc4ccccc4s3)c2)cc1OC`, 51%.
For `COc1ccc(N2CCN(C(=O)c3cn(C)c4ccc(S(=O)(=O)N(C)C5CCCCC5)cc4c3=O)CC2)cc1` the value was 93%; for `COc1cccc(NC(=O)c2oc3ccccc3c2C)c1`, 106%.
With `Cc1ccc2onc(CC(=O)N3CCN(c4ccc(Cl)cc4)CC3)c2c1`, the survival was 30% (active).
For `Cc1noc2ncnc(N3CCN(c4cccc(C(F)(F)F)c4)CC3)c12` the value was 71%.
Next, `Cc1cc(C)cc(-n2c(C)cc(C(=O)C(=O)Nc3ccccc3F)c2C)c1`: 99%; `COc1ccccc1CCNC(=O)Cc1c(C)c2cc3c(C(C)(C)C)coc3c(C)c2oc1=O`: 101%.
For `COc1ccc(N2CCN(C(=O)c3cccc4ccccc34)CC2)cc1` the value was 66%; for `Cc1nn(-c2ccccc2)c2sc(C(=O)Nc3ccc(Cl)cc3Cl)cc12`, 71%; for `CCOC(=O)c1c(NC(=O)/C=C/c2ccc(OCC)cc2)sc2c1CCC2`, 145%.
Take `CN1C(=O)c2ccccc2Sc2ccc(NC(=O)NCc3ccccc3Br)cc21`: the survival was 51%.
`O=C1c2[nH]nc(-c3ccccc3O)c2C(c2ccc(F)cc2)N1CCO` (stereo not given): the survival was 78%.
For `CCOc1ccc(NC(=O)c2c(NC(=O)Cc3ccccc3)sc3c2CCCCC3)cc1` the value was 48%; for `COC(=O)c1ccc(C(=O)Nc2ccc(-c3nc4cc(NC(=O)c5ccc(C(=O)OC)cc5)ccc4o3)cc2)cc1`, 60%.
For the compound `CCOc1ccc(NS(=O)(=O)c2ccc3c4c(cccc24)C(=O)N3)cc1`, the survival is 83%.
Next, `COc1ccc(-n2nc(C(=O)Nc3ccc(C(C)=O)cc3)nc2-c2ccccc2)cc1`: 49% (active).
Next, `Cc1ccc(-n2nc(CO)c(C(=O)NCCc3ccccc3)n2)cc1C`: 111%; `Cc1ccc(CN2CCCn3nc(C(=O)NCCc4ccc(Cl)cc4)cc3C2=O)cc1`: 71%.
For `COCCN1C(=O)c2oc3cc(C)cc(C)c3c(=O)c2C1c1cccc(O)c1` (stereo not given) the value was 71%.
For the compound `CCc1ccc(NC(=O)Cn2c(=O)n(CCC(C)C)c(=O)c3cccnc32)cc1`, the survival is 76%.
Next, `COc1ccccc1CC(NC(C)=O)C(=O)N1CCN(C(=O)c2cccs2)CC1` (stereo not given): 97%; `O=C(NC1(C(F)(F)F)NC(=O)N(CCc2ccccc2)C1=O)c1ccccc1F` (stereo not given): 76%; `Cc1cccc(NC(=O)CN2C(=O)c3ccccc3Sc3ncccc32)c1C`: 90%.
Next, `C=CCc1cccc2cc(C(=O)Nc3cccc(Cl)c3)c(=O)oc12`: 79%; `Cc1ccc(CNC(=O)CCCCCn2c(=O)c3sccc3n(CC(=O)N3CCCCC3C)c2=O)cc1` (stereo not given): 48% (active).
For `CCOc1ccccc1NC(=O)CSc1nnc2[nH]c(=O)cc(-c3ccccc3)n12` the value was 98%; for `O=C(NCc1ccc(F)cc1)c1c(O)nc2ccccn2c1=O`, 44% (active).
Turning to `CN(C)S(=O)(=O)N(CC(=O)NCCSCc1ccc(Cl)cc1Cl)c1ccccc1`, the survival is 47% (active).
Turning to `COc1cc(-c2ccno2)ccc1S(=O)(=O)N1CCN(c2ccc(F)cc2)CC1`, the survival is 67%.
For `COc1ccc(Br)c2c1-c1nc(NC(=O)c3cccc(C)c3)sc1C2` the value was 44%; for `COC(=O)CSc1nc(-c2ccc(F)cc2)cc(C(F)(F)F)n1`, 126%; for `Cc1ccc(-n2c(=O)c3ccc(C(=O)NCc4ccco4)cc3n(Cc3ccc(Cl)cc3)c2=O)cc1`, 77%.
For `CN(C)CCCN(C(=O)c1cccs1)c1nc2ccc(F)cc2s1` the value was 92%; for `C#CCOc1ccc(-c2nnc(Nc3cccc(C)c3)c3ccccc23)cc1`, 31% (active); for `CC1CCCCN1c1nc(-c2ccc(C(C)(C)C)cc2)nc2ccccc12` (stereo not given), 3% (active).
For `O=C(CSc1nnc(-c2ccc([N+](=O)[O-])cc2)o1)Nc1ccccc1` the value was 81%.
On to `COc1ccc(Cn2cc(C(=O)c3ccc(C)cc3)c(=O)c3cc(OC)c(OC)cc32)cc1`, for which the survival was 93%.
Next, `CCN(CC)C(=O)/C(=C\c1ccc(OC)c(OC)c1)n1ccccc1=O`: 103%.
Next, `COc1ccc(NC(=O)c2ccco2)cc1NC(=O)C(C)C`: 84%.
Next, `CCOC(=O)c1ccc(NS(=O)(=O)c2cn(C)c(C)n2)cc1`: 69%; `CCOc1ccc(-c2nc(Cn3c(=O)cc(-c4ccccc4)c4c(C)nn(C)c43)c(C)o2)cc1`: 128%; `Cc1[nH]n(-c2ccccc2)c(=O)c1/C=N/NC(=O)c1ccccc1`: 50%.
Turning to `O=C(COC(=O)CCCC1=NS(=O)(=O)c2ccccc2N1)Nc1ccc(Br)cc1`, the survival is 72%.
On to `Cc1ccc(Oc2nc3c(c(=O)n(Cc4ccccc4Cl)c(=O)n3C)n2C)cc1C`, for which the survival is 61%.
For `Cc1ccc(N)cc1N(C)C` the value was 78%.
Next, `CCOC(=O)c1cnc2cc(C(F)(F)F)ccc2c1N1CCN(c2ccc(F)cc2)CC1`: 57%; `CCn1c2c(c(=O)n3ncc(C(=O)Nc4ccc(Cl)cc4C)c13)CN(Cc1ccc(OC)cc1)CC2`: 87%.
Next, `Cc1ccc2cc(CN(CC3CCCO3)C(=O)C3CCC3)c3nnnn3c2c1` (stereo not given): 95%.
Regarding `Cc1ccccc1Cn1cc(S(=O)(=O)c2ccc(F)cc2)c(=O)c2cc3c(cc21)OCO3`, the survival is 68%.
Consider `CCC(C)NC(=O)CSc1nc2c(sc3ccccc32)c(=O)n1CCc1ccc(OC)c(OC)c1` (stereo not given), for which the survival was 66%.
Next, `CNC(=O)c1c(NC(=O)c2ccc(S(=O)(=O)N3CCCC(C)C3)cc2)sc2c1CCC2` (stereo not given): 92%.
In the case of `Cc1ccc(N2CC(NC(=O)C3CC3)CC2=O)cc1C` (stereo not given), the survival was 94%.
Take `CC1=C(C(=O)OCC2CCCCC2)C(c2cccc(F)c2F)CC(=O)N1` (stereo not given): the survival is 95%.
For `COc1cc(NC(=O)CSc2nc3nc(C)c(Cc4ccccc4Cl)c(C)n3n2)cc(OC)c1` the value was 73%.
For `O=C(c1cnc2c(c1)COc1ccc(Cl)cc1-2)c1ccccc1O`, the survival is 105%.
Next, `CS(=O)(=O)NCc1ccc2c(c1)OCO2`: 92%; `COc1ccc(C)cc1NC(=O)c1ccc2c(SCC(=O)O)c3c(nc2c1)CCCC3`: 77%; `COc1ccc(N2CCN(CC(O)COc3ccc(C(C)(C)C)cc3)CC2)cc1` (stereo not given): 84%.
Next, `COc1ccc(OC)c(NC(=O)C2=C(C)C(=O)OC23CCN(C(C)C)CC3)c1`: 32% (active); `CCOC(=O)c1c(C)[nH]c(CCC(=O)Nc2cc(Cl)ccc2OC)c1C`: 94%.
On to `COc1ccc(-c2cn3c(n2)sc2cc(C(=O)NC4CCCCCC4)ccc23)cc1`, for which the survival is 73%.
Next, `CCc1ccc(OCCn2c(C3CC(=O)N(Cc4ccc(F)cc4)C3)nc3ccccc32)cc1` (stereo not given): 3% (active); `CC(C)(C)n1cnc2cc(N=Cc3ccccc3O)ccc21`: 81%.
Next, `CCCN1CCc2nc(N3CCN(CC)CC3)ncc2C1`: 72%; `CCC(=O)N1CCc2cc(Br)cc(S(=O)(=O)NCCc3ccccc3Cl)c21`: 39% (active).
Next, `CN(c1ccccc1)S(=O)(=O)c1ccc(NC(=O)c2nc(S(C)(=O)=O)ncc2Cl)cc1`: -1% (active).
For `CCN(c1cccc(C)c1)S(=O)(=O)c1nnc(NC(=O)c2ccccc2Cl)s1`, the survival was 17% (active).
Next, `CCOC(=O)c1c(NC(=O)c2ccc(S(=O)(=O)N(C)C)cc2)sc2c1CCN(C)C2`: 75%; `CCCSc1ncc(Cl)c(C(=O)Nc2ccc(S(=O)(=O)N(C)c3ccccc3)cc2)n1`: 54%.
For `CCOc1ccccc1CNC(=O)c1ccc(Cn2c(=O)c3cccn3c3cccnc32)cc1` the value was 44% (active).
Next, `CCN1CCN(Cc2c(O)ccc3c(=O)c(Oc4ccccc4Cl)c(C(F)(F)F)oc23)CC1`: 90%; `COc1ccc(C(=O)NCc2ccc3c(c2)CCN3C(C)=O)cc1OC`: 83%.
Turning to `Cc1ccc(-n2ncc(C(=O)NCc3ccccc3C)c2-n2cccc2)cc1`, the survival is 74%.
`Cc1cccn2c(=O)c(C(=O)NCCc3ccccc3)cnc12`: the survival is 58%.
For `Cc1cc(C)cc(OCC(=O)NC(Cc2c[nH]c3ccccc23)C(=O)O)c1` (stereo not given) the value was 51%; for `COc1ccccc1CCNC(=O)C(=O)NCC(c1cccs1)S(=O)(=O)c1ccccc1` (stereo not given), 82%.
For `COc1ccc(NC(=O)COc2ccc(-c3nn(C)c(=O)c4ccccc34)cc2)cc1` the value was 75%.
Next, `CCOC(=O)c1ccccc1NC(=O)N1CCOc2ccc(Cl)cc21`: 99%; `COc1ccccc1CNC(=O)CCCn1c(=O)c2cccn2c2ccccc21`: 76%.
Take `Cc1ccc2c(=O)cc(C(=O)N(Cc3ccc(C(C)(C)C)cc3)C3CCS(=O)(=O)C3)oc2c1` (stereo not given): the survival is 35% (active).
Next, `CC(C)(C)NSc1nc2ccccc2s1`: 58% (active); `N#Cc1cc2c(ccc3ccccc32)oc1=O`: 71%.
With `c1ccc(Cc2nnc(SCc3nc(-c4cccs4)no3)n2-c2ccccc2)cc1`, the survival is 56%.
For `Cc1cccc(NC(=O)Nc2cccs2)c1C` the value was 93%; for `Cc1ccc(CC(=O)N(Cc2nc(-c3ccc(C)cc3)no2)C(C)C)cc1`, -4% (active).
